# Reference: PubChem BioAssay AID651671 (Sanford-Burnham Center for Chemical Genomics, 2012)
# The list shows a part of the results. Unmarked numbers belong to inactive results.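 The calls were made as follows: active = activation of at least 7% in one or more replicates; inactive = the rest.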
# Assay: activation of alpha-dystroglycan glycosylation – single concentration, Pro5-aDG cells, confirmation (AID 651671);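 also: cells exposed to compound for two days before detection; 0% = DMSO-treated Pro5 cells and 100% = DMSO-treated B10-LARGE cells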
# Settings: alpha-DG glycosylation, IIH6 AlphaLISA, active compounds read high, screened at 10 µM (by protocol), scaled to LARGE-overexpressing B10 cells as 100%
compound,measurement,value
CNCC(O)c1cc(F)c(OCc2ccccc2)c(OCc2ccccc2)c1F (stereo unspecified),activation,4%
